PubChem BioAssay (NCI)
The panel holds about 79,000 compounds, 15% with a hit somewhere; the sample as a whole holds those more often. Activity calls are given as the source filed them. Rule as the data show it: active = growth inhibition above about 70%; inactive = the rest.

Legend:
[1] = NCI Yeast Anticancer Drug Screen. Data for the rad52 strain (AID 147);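 also: 0% = growth of vehicle-treated control cultures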; conditions: S. cerevisiae rad52 mutant growth inhibition, active compounds read high
How it was run: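 Here a repair-compromised yeast strain receives each compound; its growth is then quantified and normalised to vehicle-only controls.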

[2] = NCI Yeast Anticancer Drug Screen. Data for the wt1 strain (AID 149);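 also: 0% = growth of vehicle-treated wt1 cultures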; conditions: S. cerevisiae wt1 strain (SPY 50644) growth inhibition, active compounds read high
How it was run: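 Readout: yeast growth inhibition, normalised to vehicle controls, in the wt1 strain exposed to test compounds.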

[3] = NCI Yeast Anticancer Drug Screen. Data for the rad50EPP+ strain (AID 151);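 also: 0% = growth of vehicle-treated control cultures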; conditions: S. cerevisiae rad50 mutant strain, active compounds read high
How it was run: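 Read-out is yeast growth inhibition relative to vehicle; cells used were the rad50EPP+ strain.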

[4] = NCI Yeast Anticancer Drug Screen. Data for the mgt1 strain (AID 153); conditions: S. cerevisiae mgt1 mutant growth inhibition, active compounds read high
How it was run: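 Measured: inhibition of mgt1 yeast growth by compound, normalized to vehicle-treated cultures.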

[5] = NCI Yeast Anticancer Drug Screen. Data for the rad50 strain (AID 155);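 also: 0% = growth of vehicle-only cultures of the same strain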; conditions: S. cerevisiae rad50 strain growth inhibition, active compounds read high
How it was run: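 Compounds were tested on a yeast strain with an engineered DNA damage repair alteration; the reported value is growth inhibition normalised to vehicle treatment.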

[6] = NCI Yeast Anticancer Drug Screen. Data for the mec2-1 strain (AID 157); conditions: S. cerevisiae mec2-1 strain, active compounds read high
How it was run: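 Using mec2-1 yeast: add compound, measure growth, express inhibition versus vehicle-treated cultures.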

[7] = NCI Yeast Anticancer Drug Screen. Data for the rad14 strain (AID 159);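 also: 0% = growth of vehicle-treated control cultures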; conditions: S. cerevisiae rad14 strain growth inhibition, active compounds read high
How it was run: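 Compound-treated yeast with a defined DNA-repair lesion; growth inhibition normalised to vehicle-treated cultures.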

[8] = NCI Yeast Anticancer Drug Screen. Data for the sgs1 mgt1 strain (AID 161);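 also: 0% = growth of cultures given vehicle only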; conditions: S. cerevisiae sgs1 mgt1 strain, active compounds read high
How it was run: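 This yeast growth screen uses a strain with defined DNA-repair lesions; compound-treated growth is compared with vehicle-treated growth.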

[9] = NCI Yeast Anticancer Drug Screen. Data for the CLN2oe strain (AID 163);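 also: 0% = growth of vehicle-only control cultures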; conditions: S. cerevisiae CLN2oe strain, active compounds read high
How it was run: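 Whole-cell yeast growth assay. A strain engineered for altered cell-cycle control received compound, and inhibition relative to vehicle-treated cultures was recorded.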

[10] = NCI Yeast Anticancer Drug Screen. Data for the cln2 rad14 strain (AID 165);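 also: 0% = growth equal to vehicle treated cultures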; conditions: S. cerevisiae cln2 rad14 strain, active compounds read high
How it was run: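 Yeast strain cln2 rad14, bearing defects in cell cycle control and DNA repair, serves as the test system; values reflect growth inhibition compared with vehicle.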

[11] = NCI Yeast Anticancer Drug Screen. Data for the bub3 strain (AID 167); conditions: S. cerevisiae bub3 mutant strain, active compounds read high
How it was run: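 Growth of a checkpoint-deficient yeast mutant is measured after compound exposure. Values represent inhibition relative to vehicle.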

[12] = NCI Yeast Anticancer Drug Screen. Data for the wt2 strain (AID 169);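 also: 0% = growth of vehicle-treated yeast cultures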; conditions: S. cerevisiae wt2 strain growth inhibition, active compounds read high
How it was run: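 Treated yeast vs. vehicle-treated yeast: growth inhibition determined.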

[13] = NCI Yeast Anticancer Drug Screen. Data for the mlh1 strain (AID 171);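 also: 0% = growth of vehicle-treated control cultures of the same strain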; conditions: S. cerevisiae mlh1 strain growth inhibition, active compounds read high
How it was run: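 A yeast strain with a defined genetic lesion serves as the test organism. Cultures receive compound or vehicle, and growth is measured.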

[14] = NCI Yeast Anticancer Drug Screen. Data for the sgs1 strain (AID 173);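 also: 0% = growth of vehicle-only control cultures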; conditions: S. cerevisiae sgs1 mutant, active compounds read high
How it was run: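 A genetically defined yeast mutant is incubated with the test compound, and its growth is compared to that of the same strain given vehicle.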

[15] = NCI Yeast Anticancer Drug Screen. Data for the mlh1 rad18 strain (AID 175); conditions: S. cerevisiae mlh1 rad18 strain growth inhibition, active compounds read high
How it was run: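 Steps: expose repair-defective yeast to compound; measure growth; express inhibition against vehicle-treated controls.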

[16] = NCI Yeast Anticancer Drug Screen. Data for the rad18 strain (AID 177); conditions: S. cerevisiae rad18 mutant growth inhibition, active compounds read high
How it was run: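 Measured value is growth inhibition of a yeast strain bearing a DNA repair alteration, referenced to vehicle-treated cells.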

[17] = at 5.0 µM (retest, dose inferred, filed as 0.5)
[18] = at 50.0 µM (retest, dose inferred, filed as 5.0)

Measured: growth inhibition

CCCCCCCCCCCC1=C(O)C(=O)C=C(O)C1=O
active: [1]; at 33.0 µM 88% | [1]; at 100.0 µM 94% | [2]; at 33.0 µM 94% | [2]; at 100.0 µM 91% | [3]; at 33.0 µM 79% | [3]; at 100.0 µM 84% | [4]; at 33.0 µM 89% | [4]; at 100.0 µM 91% | [5]; at 33.0 µM 94% | [5]; [18] 79% | [5]; at 100.0 µM 93% | [6]; at 33.0 µM 94% | [6]; [18] 90% | [6]; at 100.0 µM 95% | [7]; at 11.0 µM 80% | [7]; at 33.0 µM 96% | [7]; at 100.0 µM 80% | [8]; [18] 85% | [9]; at 33.0 µM 93% | [9]; at 100.0 µM 91% | [10]; [18] 88% | [11]; [17] 81% | [11]; at 33.0 µM 96% | [11]; [18] 89% | [11]; at 100.0 µM 95% | [12]; at 11.0 µM 79% | [12]; at 33.0 µM 96% | [12]; at 100.0 µM 81% | [13]; at 33.0 µM 93% | [13]; at 100.0 µM 91% | [14]; at 33.0 µM 95% | [14]; at 100.0 µM 89% | [15]; [18] 90% | [15]; at 50.0 µM 72.3% | [16]; at 33.0 µM 95% | [16]; at 100.0 µM 92%
inactive: [1]; at 1.2 µM -7% | [1]; at 3.7 µM -2% | [1]; at 11.0 µM 68% | [2]; at 1.2 µM -4% | [2]; at 3.7 µM -7% | [2]; at 11.0 µM 64% | [3]; at 1.2 µM -5% | [3]; at 3.7 µM -14% | [3]; at 11.0 µM 31% | [4]; at 1.2 µM -3% | [4]; at 3.7 µM -5% | [4]; at 11.0 µM 22% | [5]; at 1.2 µM -15% | [5]; at 3.7 µM -15% | [5]; [17] 32% | [5]; at 11.0 µM 36% | [5]; at 50.0 µM 46.5% | [6]; at 1.2 µM -7% | [6]; at 3.7 µM -4% | [6]; [17] 9% | [6]; at 11.0 µM 63% | [6]; at 50.0 µM 37.9% | [7]; at 1.2 µM 2% | [7]; at 3.7 µM 0% | [8]; [17] 30% | [8]; at 50.0 µM 46.9% | [9]; at 1.2 µM -7% | [9]; at 3.7 µM -17% | [9]; at 11.0 µM 63% | [10]; [17] -11% | [10]; at 50.0 µM 35.9% | [11]; at 1.2 µM -10% | [11]; at 3.7 µM -4% | [11]; at 11.0 µM 54% | [11]; at 50.0 µM 57% | [12]; at 1.2 µM 3% | [12]; at 3.7 µM 8% | [13]; at 1.2 µM -12% | [13]; at 3.7 µM -9% | [13]; at 11.0 µM 37% | [14]; at 1.2 µM -19% | [14]; at 3.7 µM -11% | [14]; at 11.0 µM 46% | [15]; [17] 41% | [16]; at 1.2 µM -9% | [16]; at 3.7 µM -6% | [16]; at 11.0 µM 64%

COc1cc(C2c3cc4c(cc3OC(NNc3ccccc3)C2C)OCO4)cc(OC)c1OC (stereo unspecified)
inactive: [1]; at 1.2 µM 36% | [1]; at 3.7 µM 44% | [1]; at 11.0 µM 59% | [2]; at 1.2 µM 16% | [2]; at 3.7 µM 9% | [2]; at 11.0 µM 19% | [3]; at 1.2 µM 39% | [3]; at 3.7 µM 42% | [3]; at 11.0 µM 48% | [3]; at 33.0 µM 47% | [3]; at 100.0 µM 67% | [4]; at 1.2 µM 13% | [4]; at 3.7 µM 23% | [4]; at 11.0 µM 26% | [5]; at 1.2 µM 23% | [5]; at 3.7 µM 33% | [5]; [17] 14% | [5]; at 11.0 µM 52% | [5]; at 50.0 µM 12.3% | [6]; at 1.2 µM 2% | [6]; at 3.7 µM 5% | [6]; [17] 10% | [6]; at 11.0 µM 16% | [6]; at 33.0 µM 63% | [6]; at 50.0 µM 40.5% | [7]; at 1.2 µM -2% | [7]; at 3.7 µM 1% | [7]; at 11.0 µM 29% | [7]; at 33.0 µM 52% | [8]; [17] -4% | [8]; at 50.0 µM 20.6% | [9]; at 1.2 µM 41% | [9]; at 3.7 µM 40% | [9]; at 11.0 µM 46% | [10]; [17] 17% | [10]; at 50.0 µM 53% | [11]; at 1.2 µM 7% | [11]; at 3.7 µM 20% | [11]; [17] 19% | [12]; at 1.2 µM -2% | [12]; at 3.7 µM -13% | [12]; at 11.0 µM 41% | [13]; at 1.2 µM 16% | [13]; at 3.7 µM 23% | [13]; at 11.0 µM 24% | [13]; at 33.0 µM 26% | [13]; at 100.0 µM 30% | [14]; at 1.2 µM 29% | [14]; at 3.7 µM 37% | [14]; at 11.0 µM 34% | [15]; [17] 36% | [16]; at 1.2 µM 52% | [16]; at 3.7 µM 56% | [16]; at 11.0 µM 64%
active: [1]; at 33.0 µM 93% | [1]; at 100.0 µM 75% | [2]; at 33.0 µM 74% | [2]; at 100.0 µM 94% | [4]; at 33.0 µM 82% | [4]; at 100.0 µM 89% | [5]; at 33.0 µM 92% | [5]; [18] 96% | [5]; at 100.0 µM 73% | [6]; [18] 96% | [6]; at 100.0 µM 91% | [7]; at 100.0 µM 75% | [8]; [18] 97% | [9]; at 33.0 µM 89% | [9]; at 100.0 µM 79% | [10]; [18] 95% | [11]; at 11.0 µM 73% | [11]; at 33.0 µM 89% | [11]; [18] 94% | [11]; at 50.0 µM 88.2% | [11]; at 100.0 µM 83% | [12]; at 33.0 µM 96% | [12]; at 100.0 µM 90% | [14]; at 33.0 µM 88% | [14]; at 100.0 µM 94% | [15]; [18] 94% | [15]; at 50.0 µM 77% | [16]; at 33.0 µM 94% | [16]; at 100.0 µM 84%
